# According to PubChem BioAssay:
# Unmarked numbers belong to inactive results. This is one part of the list. Activity calls are given as the source filed them.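 The calls were made as follows, unless noted: active = inhibition above the hit cutoff computed for the primary STAT3 screen (cut at about 44% in these data); inactive = the rest.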
# Tests used:
# [1] = STAT3 reporter inhibitors, retest of hits, confirmation, U3A cells, luciferase, luminescence (AID 1265); details: IL-6 STAT3 luciferase reporter, at 5.7 µM, hits give high values, cell line lacks STAT1;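 also: 0% = IL-6 plus DMSO and 100% = IL-6 plus nifuroxazide control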
# [2] = NF-kB reporter inhibitors in human cells, confirmation, counter-screen for STAT3 inhibitor project, cell-based, HEK293T, luciferase, TNF-alpha stimulus (AID 1308;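 active = inhibition above the mean of solvent-only control wells plus 3 SD, cutoff set per campaign, cut at about 13% in these data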;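 also: 0% = TNF-alpha with DMSO and 100% = TNF-alpha with MG high control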); details: TNF-alpha induced, at 5.7 µM, hits give high values
# [3] = STAT1 reporter inhibitors, IFN-gamma induced, confirmation, counter-screen for STAT3 inhibitor project, cell-based, NIH 3T3, luciferase luminescence (AID 1317;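 active = inhibition above the mean plus 3 SD of solvent-only control wells, limit set per screening run, cut at about 16% in these data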;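 also: 0% = DMSO with IFN-gamma and 100% = nifuroxazide control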); details: NIH 3T3 STAT1-luciferase reporter, at 5.7 µM, hits give high values
# [4] = biological target: Photoreceptor-specific nuclear receptor (Homo sapiens) (UniProt Q9Y5X4); experiment: NR2E3 agonist confirmation in cells, cell-based, luminescence, CHO-S two-hybrid (AID 624378;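 active = average inhibition above a cutoff equal to the mean inhibition of all tested compounds plus one SD, cut at about 70% in these data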;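 also: 0% = DMSO in NR2E3 cells and 100% = DMSO in cells lacking NR2E3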); details: CHO-S mammalian two-hybrid NR2E3-NCOR, luciferase luminescence; at 3.98 µM; hits give high values
# Photoreceptor-specific nuclear receptor (Homo sapiens), sequence (Q9Y5X4 whole entry, looked up, the tested form may be a part): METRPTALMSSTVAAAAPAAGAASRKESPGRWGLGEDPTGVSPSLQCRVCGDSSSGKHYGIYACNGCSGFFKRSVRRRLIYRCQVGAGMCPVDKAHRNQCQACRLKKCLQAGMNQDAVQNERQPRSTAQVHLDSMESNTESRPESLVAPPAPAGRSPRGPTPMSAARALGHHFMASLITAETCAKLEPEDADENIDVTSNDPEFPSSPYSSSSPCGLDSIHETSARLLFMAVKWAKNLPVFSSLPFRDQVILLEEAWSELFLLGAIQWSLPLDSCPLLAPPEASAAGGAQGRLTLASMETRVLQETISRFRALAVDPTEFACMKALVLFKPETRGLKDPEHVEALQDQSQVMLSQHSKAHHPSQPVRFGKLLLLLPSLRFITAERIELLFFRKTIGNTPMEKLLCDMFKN
# [5] = GAL4-VP16 reporter modulators, confirmation, counter-screen for NR2E3 agonist project, cell-based, luminescence, CHO-S, high throughput (AID 624379;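 active = mean inhibition above a cutoff equal to the average over all tested compounds plus one standard deviation, cut at about 70% in these data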;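 also: luciferase from a UAS reporter driven by GAL4-VP16 transactivation; 0% = DMSO with VP16-transfected cells and 100% = DMSO with cells lacking VP16; higher means less reporter light so more repression of VP16 activity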); details: CHO-S GAL4-VP16 luciferase reporter, at 3.98 µM, hits give high values
# [6] = Gal4-VP16 luciferase reporter inhibitors, counter-screen for COUP-TFII antagonist project, cell-based, luminescence, HEK293 (AID 687007; in the data active = inhibition above about 13%); details: at 8.5 µM, hits give high values
# [7] = biological target: COUP transcription factor 2 (Homo sapiens) (UniProt P24468); experiment: NR2F2 transcriptional activity inhibitors, confirmation, cell-based, luciferase reporter, HEK293, triplicate (AID 687008;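 active = mean inhibition over three repeats above a set limit taken from the earlier primary screen, cut at about 38% in these data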;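 also: 100% = cells given the luciferase reporter alone without the COUP-TF2 vector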); details: HEK293 NGFI-A luciferase reporter, luminescence; at 8.5 µM; hits give high values
# COUP transcription factor 2 (Homo sapiens), sequence (P24468 whole entry, looked up): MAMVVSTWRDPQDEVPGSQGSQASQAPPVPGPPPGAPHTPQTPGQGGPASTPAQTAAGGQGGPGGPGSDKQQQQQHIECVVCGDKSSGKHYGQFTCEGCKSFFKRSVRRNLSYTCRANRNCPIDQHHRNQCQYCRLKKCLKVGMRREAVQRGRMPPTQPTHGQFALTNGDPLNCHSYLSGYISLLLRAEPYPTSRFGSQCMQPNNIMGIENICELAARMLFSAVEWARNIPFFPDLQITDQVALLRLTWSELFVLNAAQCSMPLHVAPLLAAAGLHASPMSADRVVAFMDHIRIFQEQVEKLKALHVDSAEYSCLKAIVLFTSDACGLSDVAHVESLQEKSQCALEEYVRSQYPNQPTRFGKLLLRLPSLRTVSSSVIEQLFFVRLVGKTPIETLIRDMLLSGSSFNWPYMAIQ
# [8] = StAR promoter reporter inhibitors, counter-screen for LRH-1 inverse agonist project, cell-based, luminescence, high throughput (AID 651611; in the data active = inhibition above about 28%); details: StAR promoter luciferase reporter counterscreen, at 3.6 µM, hits give high values
# [9] = biological target: Nuclear receptor subfamily 5 group A member 2 (Homo sapiens) (UniProt O00482); experiment: LRH-1 (NR5A2) inverse agonists, retest, confirmation, cell-based, luminescence (AID 651613; in the data active = inhibition above about 42%;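 also: HEK293T cells co-transfected with LRH-1 and StAR promoter luciferase reporter; 0% = vehicle wells and 100% = parental cells lacking receptor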); details: cell-based LRH-1 luciferase reporter, inverse agonism; at 3.6 µM; hits give high values
# Nuclear receptor subfamily 5 group A member 2 (Homo sapiens), sequence (O00482 whole entry, looked up): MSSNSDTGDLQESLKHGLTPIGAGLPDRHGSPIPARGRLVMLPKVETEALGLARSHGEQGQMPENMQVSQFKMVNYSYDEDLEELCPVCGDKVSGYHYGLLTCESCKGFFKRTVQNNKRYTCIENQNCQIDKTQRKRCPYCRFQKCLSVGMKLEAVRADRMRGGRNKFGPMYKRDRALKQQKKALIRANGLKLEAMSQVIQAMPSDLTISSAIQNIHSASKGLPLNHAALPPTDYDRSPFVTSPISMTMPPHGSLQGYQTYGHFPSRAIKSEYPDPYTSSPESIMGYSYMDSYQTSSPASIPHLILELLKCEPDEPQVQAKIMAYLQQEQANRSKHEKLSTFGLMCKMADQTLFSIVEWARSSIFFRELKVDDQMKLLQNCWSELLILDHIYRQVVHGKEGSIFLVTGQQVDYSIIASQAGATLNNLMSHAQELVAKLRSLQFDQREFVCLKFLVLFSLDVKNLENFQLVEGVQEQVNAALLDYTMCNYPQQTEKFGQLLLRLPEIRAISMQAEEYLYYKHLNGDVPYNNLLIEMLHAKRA
# [10] = biological target: Steroidogenic factor 1 (Homo sapiens) (UniProt Q13285); experiment: SF1 (NR5A1) inverse agonists, counter-screen for LRH-1 inverse agonist project, cell-based, luminescence, high throughput (AID 651614; in the data active = inhibition above about 44%;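 also: cells cotransfected with StAR promoter reporter and SF1 expression vector; 0% = vehicle on cells with receptor and 100% = vehicle on cells lacking receptor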); details: cell-based SF1 luciferase reporter, at 3.6 µM, hits give high values
# Steroidogenic factor 1 (Homo sapiens), sequence (Q13285 whole entry, looked up, the tested form may be a part): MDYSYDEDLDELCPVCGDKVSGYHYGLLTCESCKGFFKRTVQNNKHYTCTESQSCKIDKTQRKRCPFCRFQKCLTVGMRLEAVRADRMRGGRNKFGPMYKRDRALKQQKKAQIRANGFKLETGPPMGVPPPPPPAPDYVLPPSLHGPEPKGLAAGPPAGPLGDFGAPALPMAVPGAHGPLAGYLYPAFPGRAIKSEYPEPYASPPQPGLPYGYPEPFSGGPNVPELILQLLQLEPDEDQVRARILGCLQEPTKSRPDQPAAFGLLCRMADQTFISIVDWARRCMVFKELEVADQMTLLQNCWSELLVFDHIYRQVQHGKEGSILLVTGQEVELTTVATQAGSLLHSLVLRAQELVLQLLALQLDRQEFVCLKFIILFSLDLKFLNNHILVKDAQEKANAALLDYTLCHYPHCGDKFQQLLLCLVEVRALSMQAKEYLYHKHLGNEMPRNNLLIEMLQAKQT
# [11] = VP16 transactivation reporter inhibitors, counter-screen for LRH-1 inverse agonist project, cell-based, luminescence, high throughput (AID 651615; in the data active = inhibition above about 33%); details: Gal4-VP16 luciferase reporter cells, at 3.6 µM, hits give high values
# [12] = biological target: Oxysterols receptor LXR-beta (Homo sapiens) (UniProt P55055); experiment: LXR agonists, Gal4 luciferase reporter, confirmation, counter-screen for hcDAF-12 agonist project, cell-based, luminescence, HEK293, H. contortus campaign (AID 743027;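 active = mean percent activation of the reporter above a cutoff set as the average over tested compounds plus their standard deviation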); details: HEK293 Gal4-LXR tk-luc reporter, 24 h, at 6.8 µM, hits give high values, normalized: DMSO 0%, positive control 100%
# Oxysterols receptor LXR-beta (Homo sapiens), sequence (P55055 whole entry, looked up, the tested form may be a part): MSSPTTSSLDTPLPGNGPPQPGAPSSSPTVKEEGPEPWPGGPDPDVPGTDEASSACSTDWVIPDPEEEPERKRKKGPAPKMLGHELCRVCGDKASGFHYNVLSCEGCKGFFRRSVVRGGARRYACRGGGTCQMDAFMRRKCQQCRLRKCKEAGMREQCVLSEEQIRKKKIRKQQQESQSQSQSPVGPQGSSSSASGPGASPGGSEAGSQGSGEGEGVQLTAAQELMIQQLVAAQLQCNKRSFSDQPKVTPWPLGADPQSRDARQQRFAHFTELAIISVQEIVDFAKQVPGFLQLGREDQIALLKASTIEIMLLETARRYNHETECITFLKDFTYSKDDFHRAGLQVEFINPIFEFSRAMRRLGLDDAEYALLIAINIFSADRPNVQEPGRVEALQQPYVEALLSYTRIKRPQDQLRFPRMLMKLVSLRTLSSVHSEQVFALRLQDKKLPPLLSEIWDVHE
# [13] = tested on: Nuclear hormone receptor DAF-12 (Haemonchus contortus); experiment: H. contortus DAF-12 receptor agonists, confirmation, cell-based, luminescence, HEK293, lit1-tk-luc, triplicate (AID 743032;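 active = mean activation across triplicate tests above the threshold derived from the earlier primary screen, cut at about 5.5% in these data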;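 also: 0% = DMSO only wells and 100% = 3 µM Δ7-dafachronic acid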); details: HEK293 hcDAF-12 lit1-tk-luc reporter, at 6.8 µM, hits give high values, % of Δ7-dafachronic acid response
# [14] = tested on: DAF-12 nuclear receptor (Heterodera glycines), GAL4-LBD fusion; experiment: H. glycines DAF-12 receptor agonists, confirmation, cell-based, luminescence, HEK293, GAL4-LBD fusion (AID 743050;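 active = mean activation over triplicate wells above the hit cutoff derived from the earlier primary screen, cut at about 11% in these data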;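 also: 0% = DMSO low control and 100% = 2 mM sodium butyrate high control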); details: HEK293 GAL4-hgDAF12 luciferase reporter, agonist mode; at 6.8 µM; hits give high values; percent of butyrate response
# [15] = biological target: Oxysterols receptor LXR-beta (Homo sapiens) (UniProt P55055); experiment: LXR agonists, Gal4 luciferase reporter, confirmation, counter-screen for hgDAF-12 agonist project, cell-based, luminescence, HEK293, H. glycines campaign (AID 743051;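 active = mean activation of the triplicate above a set limit carried over from the primary screen, none filed active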); details: 24 h, at 6.8 µM, hits give high values
# [16] = biological target: Peroxisome proliferator-activated receptor gamma (Homo sapiens) (UniProt P37231); experiment: agonists of PPARgamma SRC-2 coactivator recruitment, confirmation, biochemical, HTS (AID 1297; in the data active = activation above about 22%;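 also: 0% = vehicle alone and 100% = reference agonist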); details: biochemical SRC-2 recruitment by PPARgamma; at 8 µM; hits give high values
# Peroxisome proliferator-activated receptor gamma (Homo sapiens), sequence (P37231 whole entry, looked up): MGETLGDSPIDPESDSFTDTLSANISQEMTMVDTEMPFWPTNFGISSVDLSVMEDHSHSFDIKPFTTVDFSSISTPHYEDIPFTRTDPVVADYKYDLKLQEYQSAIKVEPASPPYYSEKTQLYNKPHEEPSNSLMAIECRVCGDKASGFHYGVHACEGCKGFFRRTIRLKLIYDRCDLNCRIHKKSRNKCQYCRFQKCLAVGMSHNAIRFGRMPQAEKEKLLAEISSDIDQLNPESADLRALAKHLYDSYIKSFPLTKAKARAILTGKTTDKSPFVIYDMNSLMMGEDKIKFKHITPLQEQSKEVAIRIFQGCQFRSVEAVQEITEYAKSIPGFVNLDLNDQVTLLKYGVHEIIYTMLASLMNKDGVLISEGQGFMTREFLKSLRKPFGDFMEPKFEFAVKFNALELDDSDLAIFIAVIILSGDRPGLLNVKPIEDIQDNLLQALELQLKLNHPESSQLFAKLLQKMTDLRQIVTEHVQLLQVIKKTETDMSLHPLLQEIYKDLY
# [17] = biological target: Peroxisome proliferator-activated receptor gamma (Homo sapiens) (UniProt P37231); experiment: PPARgamma agonists recruiting SRC-1 coactivator, confirmation, biochemical (AID 1300; in the data active = activation above about 20%;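 also: 0% = vehicle wells and 100% = reference agonist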); details: PPARgamma–SRC-1 coactivator recruitment biochemical assay; at 8 µM; hits give high values
# [18] = biological target: Peroxisome proliferator-activated receptor gamma (Homo sapiens) + Nuclear receptor coactivator 3 (Homo sapiens) (UniProt P37231+Q9Y6Q9); experiment: PPARgamma-driven SRC-3 coactivator recruitment agonists, confirmation, biochemical (AID 1301; in the data active = activation above about 24%;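 also: 0% = vehicle wells and 100% = reference agonist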); details: biochemical PPARgamma-SRC-3 coactivator recruitment, agonist mode; at 8 µM; hits give high values
# [19] = biological target: Nuclear receptor coactivator 1 (Homo sapiens) (UniProt Q15788); experiment: SRC1 coactivator transcriptional activity inhibitors, confirmation, cell-based, luminescence, quadruplicate (AID 588820;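 active = mean inhibition above 46.68%, the untreated control wells mean plus 3 SD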;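 also: 0% = DMSO wells and 100% = gossypol 36 µM treated wells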); details: HEK293 GAL4-SRC1 luciferase reporter, at 3.6 µM, hits give high values
# Nuclear receptor coactivator 1 (Homo sapiens), sequence (Q15788 whole entry, looked up, the tested form may be a part): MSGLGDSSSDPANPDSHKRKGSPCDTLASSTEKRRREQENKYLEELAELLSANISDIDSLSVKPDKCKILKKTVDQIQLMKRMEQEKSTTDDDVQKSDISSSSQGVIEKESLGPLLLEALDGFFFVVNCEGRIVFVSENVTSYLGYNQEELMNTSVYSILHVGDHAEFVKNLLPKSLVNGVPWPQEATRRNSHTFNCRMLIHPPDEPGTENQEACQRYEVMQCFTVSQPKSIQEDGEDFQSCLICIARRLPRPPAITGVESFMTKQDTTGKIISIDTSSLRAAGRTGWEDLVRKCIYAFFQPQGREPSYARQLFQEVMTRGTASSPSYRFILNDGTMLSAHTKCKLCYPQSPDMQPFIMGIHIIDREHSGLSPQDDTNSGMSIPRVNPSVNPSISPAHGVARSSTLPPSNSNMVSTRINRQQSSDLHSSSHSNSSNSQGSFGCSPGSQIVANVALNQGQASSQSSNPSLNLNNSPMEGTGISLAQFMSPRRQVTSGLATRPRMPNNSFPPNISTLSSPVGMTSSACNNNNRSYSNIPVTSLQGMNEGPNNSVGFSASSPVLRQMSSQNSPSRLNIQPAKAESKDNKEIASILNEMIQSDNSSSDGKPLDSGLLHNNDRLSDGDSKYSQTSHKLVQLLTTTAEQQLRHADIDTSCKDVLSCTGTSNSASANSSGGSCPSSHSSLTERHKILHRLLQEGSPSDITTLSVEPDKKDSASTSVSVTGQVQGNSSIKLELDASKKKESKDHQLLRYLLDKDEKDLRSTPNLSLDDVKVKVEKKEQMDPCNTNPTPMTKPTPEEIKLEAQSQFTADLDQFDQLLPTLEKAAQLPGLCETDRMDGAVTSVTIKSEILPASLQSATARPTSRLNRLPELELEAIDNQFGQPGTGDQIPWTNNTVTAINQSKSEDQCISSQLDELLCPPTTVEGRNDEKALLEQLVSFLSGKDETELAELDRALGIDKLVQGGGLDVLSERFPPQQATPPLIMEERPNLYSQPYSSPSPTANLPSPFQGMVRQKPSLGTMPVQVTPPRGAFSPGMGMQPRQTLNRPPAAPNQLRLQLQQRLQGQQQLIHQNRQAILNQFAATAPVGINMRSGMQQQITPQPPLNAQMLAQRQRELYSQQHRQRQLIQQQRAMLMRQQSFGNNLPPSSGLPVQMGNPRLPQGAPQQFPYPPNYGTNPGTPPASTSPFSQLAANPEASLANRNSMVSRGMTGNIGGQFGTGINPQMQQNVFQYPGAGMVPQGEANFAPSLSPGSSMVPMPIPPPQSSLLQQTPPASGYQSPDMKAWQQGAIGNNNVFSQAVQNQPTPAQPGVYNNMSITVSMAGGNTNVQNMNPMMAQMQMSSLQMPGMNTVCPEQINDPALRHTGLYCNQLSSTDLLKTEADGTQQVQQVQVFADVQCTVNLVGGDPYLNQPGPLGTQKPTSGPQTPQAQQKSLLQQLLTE
# [20] = VP16 transactivation inhibitors, counter-screen for SRC1 inhibitor project, cell-based, luminescence, high throughput (AID 588824; in the data active = inhibition above about 25%); details: cell-based VP16 transactivation luciferase luminescence; at 3.6 µM; hits give high values
smiles,measurement,setting,value
Cc1nc2ccccc2cc1OCc1ccc(F)cc1,inhibition,[1],61.5% (active)
same,inhibition,[2],6.3%
same,inhibition,[3],5.63%
same,inhibition,[4],82.5% (active)
same,inhibition,[5],70.5%
same,inhibition,[6],-26.8%
same,inhibition,[7],38% (active)
O=C(Nc1ccc(CSc2ccccc2)cc1)c1ccc(CN2CCOCC2)cc1,inhibition,[1],83.7% (active)
same,inhibition,[2],33.3% (active)
same,inhibition,[3],10.4%
same,inhibition,[8],28.7% (active)
same,inhibition,[9],65.5% (active)
same,inhibition,[10],63% (active)
same,inhibition,[11],54.8% (active)
same,inhibition,[6],-2.4%
same,inhibition,[7],65.8% (active)
O=c1c2c(nc3cc(-c4cccc(Cl)c4)[nH]n13)CCCC2,inhibition,[1],21.9%
same,inhibition,[2],-3.1%
same,inhibition,[3],-108%
same,activation,[12],1.76%
same,activation,[13],9.19% (active)
same,activation,[14],13.8% (active)
same,activation,[15],1.15%
CCOC(=O)C1CCN(C(=O)CSc2cc(=O)n(C)c3ccccc23)CC1,activation,[16],38.9% (active)
same,activation,[17],22.9% (active)
same,activation,[18],24.4% (active)
O=C(Nc1nc(-c2ccc3c(c2)OCO3)cs1)c1ccncc1,inhibition,[1],49.5% (active)
same,inhibition,[2],11.5%
same,inhibition,[3],6.97%
same,inhibition,[6],-26.7%
same,inhibition,[7],50.7% (active)
O=c1oc(/C=C/c2ccccc2)nc2ccccc12,inhibition,[1],10.7%
same,inhibition,[2],-7.17%
same,inhibition,[3],-42.9%
same,activation,[14],14.4% (active)
same,activation,[15],0.58%
COc1cc(SC)ccc1C(=O)Nc1cc(C)ccn1,inhibition,[1],8.73%
same,inhibition,[2],-35.4%
same,inhibition,[3],-139%
same,activation,[12],1.02%
same,activation,[13],4.37%
same,activation,[14],17.2% (active)
same,activation,[15],1.05%
CCc1ccc2oc(-c3ccc(N)cc3)nc2c1,inhibition,[1],36.1%
same,inhibition,[2],13.1% (active)
same,inhibition,[3],-84.8%
same,activation,[12],1.54%
same,activation,[13],10.2% (active)
same,activation,[14],18.3% (active)
same,activation,[15],1.35%
Cc1csc(SCC(=O)Nc2sccc2C#N)n1,inhibition,[1],7.4%
same,inhibition,[2],-23.8%
same,inhibition,[3],-80.2%
same,activation,[12],1.59%
same,activation,[13],10.3% (active)
CN(Cc1cccnc1)C(=O)c1cc(COc2ccc3ncccc3c2)on1,inhibition,[1],75.9% (active)
same,inhibition,[2],25.1% (active)
same,inhibition,[3],27.1% (active)
same,inhibition,[19],-14.7%
same,inhibition,[20],26.4% (active)
same,inhibition,[4],89.1% (active)
same,inhibition,[5],78.8% (active)
same,inhibition,[6],0.64%
same,inhibition,[7],59% (active)
